ATXN viability = reduces viability in counter-screen for ATXN expression inhibitors; S2 cells (HEK-293 line with an ATXN2-luciferase reporter) viability, CellTiter-Fluor protease fluorescence, 24 h; Potency, µM (highest dose often 56.7 µM), hits mostly cytotoxic; hit rate 0.49% among 400,000; note: nearly all actives have a fitted effect of over 40% in size
HepG2 tox-1 = counter-screen for TGF-b inhibitors: cytotoxicity in HepG2 cells. HepG2 CAGA-GFP viability, ATP luminescence, 18 h. Potency, µM (series often up to 46.1 µM), for the others: at the top dose activity change, negative = cytotoxicity, hits mostly cytotoxic. hit rate 0.76% among 410,000. AID 588856
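CellTiter-Glo luminescence gave cytotoxicity after 18 hours at 37 degrees C. The cells were HepG2 CAGA-GFP in 1% FBS DMEM, stimulated with 500 pg/mL TGF-beta after compound addition. %Activity was normalised to no-cell wells (complete cell-killing) and DMSO (no toxicity), and curves were fitted and classified.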
TGFb inhibitor = inhibitors of TGF-b signaling; hit rate 1.2% among 410,000; Potency, µM (highest dose often 46.1 µM), without a hit: top-dose activity, negative = inhibition, actives largely listed as inhibitors; HepG2 CAGA-GFP TGF-b/SMAD3 reporter, GFP fluorescence, 18 h; TGF-beta stimulated, 500 pg/mL final; note: % is set by controls: 0 for no effect and ±100 for the full control effect; nearly all actives have a fitted effect of over 65% in size
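First, reporter cells (HEPG2 CAGA-GFP) rested 2 h at 37 degrees C. Next, compounds were pinned in and TGF-beta added to 500 pg/mL final. After 18 h, GFP was imaged per cell and summed per well.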
GLP1R ag = activates the human GLP-1 receptor | P43220 | HEK293 GLP-1R CRE-luciferase, luminescence, 4-6 h; cells express a hypersensitive GLP-1R form | Potency, µM (top dose mostly 45.6 µM), for the others: at the top dose activation, usual class: activators | hit rate 0.007% among 380,000 | AID 624172; note: % of control where 0% means no effect
Target sequence (P43220 whole entry, looked up): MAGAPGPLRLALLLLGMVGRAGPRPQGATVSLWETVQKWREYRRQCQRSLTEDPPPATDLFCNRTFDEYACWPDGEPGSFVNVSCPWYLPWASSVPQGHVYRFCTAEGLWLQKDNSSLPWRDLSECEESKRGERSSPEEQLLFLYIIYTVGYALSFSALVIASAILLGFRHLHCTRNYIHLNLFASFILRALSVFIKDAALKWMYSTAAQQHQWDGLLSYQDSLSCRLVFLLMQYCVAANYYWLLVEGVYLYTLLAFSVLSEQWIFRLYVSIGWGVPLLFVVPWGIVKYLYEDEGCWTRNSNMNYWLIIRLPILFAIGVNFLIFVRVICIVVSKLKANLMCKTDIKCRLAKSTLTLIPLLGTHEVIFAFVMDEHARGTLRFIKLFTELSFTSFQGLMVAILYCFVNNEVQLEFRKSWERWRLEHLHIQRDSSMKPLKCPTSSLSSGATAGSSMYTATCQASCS
ATXN2 expr inh = reduces ATXN2 reporter expression in HEK-293 cells | HEK-293 ATXN2-luciferase reporter, luminescence, 24 h | Potency, µM (doses to about 57 µM), for the others: top-dose activity change, negative = inhibition, most hits filed as inhibitors | hit rate 0.72% among 360,000; note: % is set by controls: 0 for no effect and ±100 for the full control effect; nearly all actives have a fitted effect of over 55% in size
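qHTS (up to 57 uM final) was run with 24 h compound exposure of reporter cells at 37 °C. Each well was multiplexed: SteadyGlo luminescence measured ATXN2-luciferase expression after a fluorogenic Gly-Phe-AFC viability readout (25 uM final).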
GLP-1R inv ag = acts as inverse agonist at human GLP-1 receptor; P43220; HEK293 GLP-1R CRE-luciferase, luminescence, 24 h; GLP-1R form is constitutively active; Potency, µM (doses to about 38.3 µM), for inactives: top-dose activity change, negative = inhibition, actives largely listed as inhibitors; hit rate 1.6% among 410,000; AID 624417; note: % is set by controls: 0 for no effect and ±100 for the full control effect; nearly all actives have a fitted effect of over 55% in size
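Luminescence readout: a drop in cAMP-driven luciferase signal flags inverse agonism at a constitutively active GLP-1R stably expressed in HEK293. Compound exposure lasted 24 hr at 37 deg C, 5% CO2.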
TGFb confirm = confirmation of TGF-b signaling inhibitors in HepG2 reporter cells | shares compounds with TGFb inhibitor | Potency, µM (highest dose often 46.1 µM), inactives show at the top dose activity, negative = inhibition, actives largely listed as inhibitors | HepG2 CAGA-GFP TGF-b reporter, GFP fluorescence, 18 h; cells stimulated with TGF-beta, 500 pg/mL | hit rate 63% among 1,600 | AID 720534; note: % is set by controls: 0 for no effect and ±100 for the full control effect; nearly all actives have a fitted effect of over 65% in size
HepG2 tox-2 = HepG2 cytotoxicity, TGF-b inhibitor counterscreen; shares compounds with TGFb inhibitor; HepG2 CAGA-GFP viability, ATP luminescence, 18 h; cells stimulated with TGF-beta, 500 pg/mL; Potency, µM (top dose mostly 46.1 µM), for inactives: top-dose activity, negative = cytotoxicity, hits mostly inhibitors; hit rate 27% among 1,600; AID 720535; note: % is set by controls: 0 for no effect and ±100 for the full control effect; nearly all actives have a fitted effect of over 70% in size
TGFb CCL64 inh = TGF-b inhibition, CCL64 orthogonal assay | CCL64 CAGA-GFP reporter, TGF-b stimulated, GFP fluorescence, 18 h | shares compounds with TGFb inhibitor | hit rate 41% among 1,600 | Potency, µM (titrated, usually from 46.1 µM), without a hit: at the top dose activity, negative = inhibition, most hits filed as inhibitors; note: nearly all actives have a fitted effect of over 65% in size
COP TGFb inh = validation of TGF-b inhibitors in HepG2 COP promoter reporter; HepG2 COP-GFP TGF-b reporter, GFP fluorescence, 18 h; cells stimulated by added recombinant TGF-beta; hit rate 3% among 1,600; Potency, µM (titrated, usually from 46.1 µM), inactives show at the top dose activity, negative = inhibition, actives largely listed as inhibitors; shares compounds with TGFb inhibitor; note: nearly all actives have a fitted effect of over 70% in size
Starred values were filed as active, the others as inactive; i = inactive; ? = inconclusive; · = no result given. Compounds with a hit are over-represented: about 3.7% of the library has one in this group of screens. Calls come from the whole dose curve; as a rule, active = well fitted curve in the direction sought with a large enough effect; inconclusive = small, poorly fitted or top-dose-only effect, or another doubt; inactive = no such curve, though single readings can be large; an effect the other way counts as inactive or inconclusive. Potency is the fitted concentration of half-maximal effect.

SMILES | ATXN viability | HepG2 tox-1 | TGFb inhibitor | GLP1R ag | ATXN2 expr inh | GLP-1R inv ag | TGFb confirm | HepG2 tox-2 | TGFb CCL64 inh | COP TGFb inh
COc1cc(NS(=O)(=O)c2ccc(C(=O)O)cc2)c2nc(C)ccc2c1 | · | -14.9% | -15.9% | · | · | · | · | · | · | ·
COC(=O)c1cc(C(=O)N2CCN(C(=O)c3ccco3)CC2)cc([N+](=O)[O-])c1 | i | -5.2% | ? | -13.1% | -4.8% | 0.9% | · | · | · | ·
NC(N)=N/N=C/c1cc([N+](=O)[O-])ccc1O | ? | -0.7% | -2.1% | -6.4% | -8.7% | 18.6% | · | · | · | ·
CC(=O)N1CCc2c(sc(NC(=O)c3ccc([N+](=O)[O-])o3)c2C#N)C1 | ? | -30.8% | 5.62µM* | -0.3% | -16.1% | 7.7% | 4.11µM* | 3.26µM* | 10.3µM* | ?
O=S(=O)(c1ccc(Br)cc1)c1nnn2c1nc(Nc1cccc(C(F)(F)F)c1)c1sccc12 | · | -1.2% | 19.3% | · | · | 3.6% | · | · | · | ·
COc1ccc(/C=C/c2ccc3ccccc3n2)c(OC)c1 | · | -63.8% | 1.4% | · | · | · | · | · | · | ·
O=C(Nc1cccc(C(F)(F)F)c1)C1Cc2c(-c3ccc(Cl)cc3)ccnc2O1 (stereo not drawn) | ? | -62.5% | 8.91µM* | -0.8% | -28.4% | ? | ? | ? | ? | 37.7%
Cc1ccc(-n2ncc(C(=O)NCCN3CCCC3)c2C2CCN(C(=O)OC(C)(C)C)CC2)cc1 | · | -44.9% | 0.0% | · | · | ? | · | · | · | ·
CC(C)(C)NS(=O)(=O)c1cccc(S(=O)(=O)c2cccc(S(=O)(=O)NC(C)(C)C)c2)c1 | i | -10.7% | 12.6µM* | -4.1% | -21.4% | -4.1% | 14.6µM* | ? | -23.4% | 10.9%
ON=C1c2ccccc2-c2ccc(Br)cc21 | i | -10.6% | -19.7% | -0.1% | 2.3% | -10.4% | · | · | · | ·
CC(C)(C)c1ccc(S(=O)(=O)N2CCC(c3nc4ccc(Cl)cc4[nH]3)CC2)cc1 | i | -27.8% | 20µM* | 1.6% | ? | -0.4% | 16.4µM* | ? | ? | 46.1%
CC(C)C[C@@H](CN1CCC[C@@H]1CN1C(=S)NC[C@@H]1Cc1ccccc1)N1C[C@H](Cc2ccc(O)cc2)N(CC2CCCCC2)C1=S | ? | -17.4% | ? | 0.4% | -7.0% | 28.5% | · | · | · | ·
CCOC(=O)C#CC(CCc1ccccc1)OS(N)(=O)=O (stereo not drawn) | i | -27.6% | 0.708µM* | 3.5% | 9.1% | 3.1% | -29.3% | -6.2% | ? | -21.9%
O=C(Nc1ccc(N2CCN(c3ncccc3C(F)(F)F)CC2)nc1)c1cccs1 | ? | -56.3% | 3.98µM* | -6.6% | 33.6µM* | ? | ? | ? | ? | 79.4%
CC(=O)Nc1cccc(-c2cc(NC=O)c3ncc(-c4cccc(C(C)=O)c4)n3c2)c1 | i | 23.3% | 2.82µM* | 19.4% | -26.7% | 1.9% | 6.51µM* | ? | ? | 30.3%
Oc1ccc(C[C@H]2CNC(=S)N2C[C@H]2CCCN2C[C@H](Cc2ccccc2)N2C[C@H](Cc3ccc(O)cc3)N(CC3CCCCCC3)C2=S)cc1 | 20µM* | -111.9% | 7.08µM* | -0.8% | 0.0% | ? | 23.1µM* | ? | 13µM* | 50.9%
C(=C\c1nc2ccccc2s1)/c1ccc2c(c1)OCO2 | · | -25.3% | 4.4% | · | · | · | · | · | · | ·
COC(=O)C1=C[C@@H](C(=O)OC)C2C3=C(C(=O)[C@]2(CC(C)C)NC(=O)c2ccccc2)[C@H](C)n2c(=O)n(C)c(=O)n2[C@@H]3C1 (stereo partly drawn) | · | -3.1% | -6.5% | · | · | · | · | · | · | ·
C=CC[C@@H](CC(=O)N(CCO)Cc1ccccc1)C(=O)NC[C@@H](OC(=O)[C@@H](CC=C)Cc1ccc(F)cc1)c1ccccc1 | ? | -24.9% | ? | -3.5% | ? | ? | · | · | · | ·
COc1cccc(-c2cnc3c(NC=O)cc(-c4ccccc4Oc4ccccc4)cn23)c1 | i | -17.4% | 10µM* | 3.7% | -23.4% | -25.8% | 11.6µM* | -20.5% | ? | 27.9%
COc1ccc2c(c1)c(C(=O)CN(C)C)c(C)n2C | · | -17.7% | -0.5% | · | · | · | · | · | · | ·
CC(C)C[C@@H](CN1CCC[C@@H]1CN1C(=S)NC[C@@H]1Cc1ccc(O)cc1)N1C[C@H](Cc2ccccc2)N(CCc2ccccc2)C1=S | ? | -5.9% | 15.8µM* | -5.4% | ? | ? | ? | -29.9% | ? | 26.1%
COc1ccccc1N1CCN(C(=O)c2ccc3c(Cl)c4c(nc3c2)CCCC4)CC1 | ? | -15.3% | 11.2µM* | -1.4% | -17.4% | ? | 6.51µM* | ? | 18.4µM* | 38.8%
O=C(Nc1ccccc1Cl)N1CCN(c2ccc3nnc(-c4ccccc4)n3n2)CC1 | i | -1.4% | -7.6% | 19.9% | ? | 7.5% | · | · | · | ·
CC(C)C[C@@H](CN1CCCC1CN1C(=S)NC[C@@H]1Cc1ccc(O)cc1)N1C[C@H](Cc2ccccc2)N(CCc2ccccc2)C1=S (stereo partly drawn) | i | -59.6% | ? | -2.5% | -19.7% | ? | ? | -19.6% | ? | 26.7%

High-throughput results from PubChem.
